# Laboratory results from PubChem BioAssay.
# Active and inactive are the calls of the source. Unless noted, no rule for the calls is given here.
# Assays:
# [1] = resazurin metabolic signal in HepG2 cells – cell-based, resazurin fluorescence, 24 h, PK04 Diversity Set, profiling panel (AID 1172); conditions: HepG2 viability, higher = more signal
# [2] = budding yeast growth changes without added modifier – OD600, strain BY4716, 24 h, basal condition, primary screen (AID 1173); conditions: S. cerevisiae BY4716 growth, OD600, 24 h; higher = more signal, called active from +8 up or from −8 down
# [3] = viability profiling in MM1S myeloma cells – cell-based, resazurin fluorescence, basal, 24 h, PK04 Diversity Set, profiling panel (AID 1174); conditions: higher = more signal, called active from +8 up or from −8 down;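 also: MM1S multiple myeloma cell line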
# [4] = target: Dihydroorotate dehydrogenase (quinone), mitochondrial (Plasmodium falciparum (isolate 3D7)) (UniProt Q08210); experiment: inhibition of P. falciparum DHODH – biochemical, C-terminal His tag, absorbance 600 nm, primary screen (AID 1175); conditions: PfDHODH enzyme, DCIP absorbance 600 nm; higher = more signal, called active from +8 up or from −8 down;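 also: recombinant parasite enzyme with a five histidine tag at its C terminus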
# [5] = inhibition of PAO1 biofilm formation – strain PAO1, LB-PBS medium, absorbance 600 nm, primary screen (AID 1176); conditions: P. aeruginosa PAO1 growth/biofilm, A600, 12 h; higher = more signal
# [6] = growth modulation of vineyard yeast isolate – strain RM11-1a, OD600, basal, 24 h, primary screen (AID 1177);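 also: cultures grown under basal conditions with no added stressor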; conditions: S. cerevisiae RM11-1a growth, OD600, 24 h; higher = more signal, called active from +8 up or from −8 down
# [7] = growth of efflux-deficient E. coli DRC39 – strain DRC39, OD650, 24 h, E. coli filamentation inducers, primary screen (AID 1178);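 also: growth measured as culture turbidity by optical density at 650 nm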; conditions: E. coli DRC39 acrAB, higher = more signal, called active from +8 up or from −8 down
# [8] = growth of efflux-deficient E. coli DRC39 – strain DRC39, OD650, 48 h, E. coli filamentation inducers, primary screen (AID 1179);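 also: screen aims at cell division blockers that make cells filament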; conditions: E. coli DRC39 delta-acrAB growth, higher = more signal, called active from +8 up or from −8 down
# [9] = viability profiling in RPMI8226 myeloma cells – cell-based, resazurin fluorescence, basal, 24 h, PK04 Diversity Set, profiling panel (AID 1180); conditions: higher = more signal;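 also: RPMI8826 multiple myeloma cell line at 5000 cells per well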
# [10] = target: E3 ubiquitin-protein ligase XIAP (Homo sapiens) (UniProt P98170); experiment: small molecules binding XIAP protein – biophysical, small-molecule microarray, fluorescence 635 nm, primary screen (AID 1181); conditions: higher = more signal;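 also: score merges 667 nm emission and signal to noise over triplicate slides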
# [11] = tested on: XIP peptide (Xip251-270) binding; experiment: XIP fragment 251-270 binding compounds – biochemical, small-molecule microarray, fluorescence 635/667 nm, 0.1 µg/mL protein, primary screen (AID 1182); conditions: fluorescent protein binding, 635 nm, higher = more signal, called active from +8 up or from −8 down
# XIP peptide (Xip251-270) = experiment: compounds binding XIP fragment 251-270 – biochemical, small-molecule microarray, fluorescence 635/667 nm, 0.5 µg/mL protein, primary screen (AID 1183); conditions: fluorescence 635 nm, higher = more signal
# [12] = blood-stage malaria parasite viability loss – strain 3D7, DAPI fluorescence, 100 nL, primary screen (AID 1184);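 also: parasites grown inside human red blood cells in medium with human serum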; conditions: P. falciparum 3D7 growth, 3 d, higher = more signal
# [13] = target: Homeobox protein Hox-A13 (Mus musculus) (UniProt Q62424); experiment: disruptors of Hoxa13 oligonucleotide interaction – biochemical, fluorescence polarization, labeled oligonucleotide, primary screen (AID 1185); conditions: Hoxa13:DNA binding, 15 min, higher = more signal, called active from +8 up or from −8 down
# [14] = blockers of DNA damage checkpoint Chk1 activation – imaging, HeLa, hydroxyurea, phospho-Chk1 antibody, percent positive cells, primary screen (AID 1186); conditions: hydroxyurea-induced phospho-Chk1 immunofluorescence imaging, higher = more signal
# [15] = blockers of DNA damage checkpoint Chk1 activation – imaging, HeLa, hydroxyurea, phospho-Chk1 nuclear intensity, primary screen (AID 1187); conditions: hydroxyurea-induced phospho-Chk1 immunofluorescence imaging, higher = more signal
# Homeobox protein Hox-A13 (Mus musculus), sequence (Q62424 whole entry, looked up): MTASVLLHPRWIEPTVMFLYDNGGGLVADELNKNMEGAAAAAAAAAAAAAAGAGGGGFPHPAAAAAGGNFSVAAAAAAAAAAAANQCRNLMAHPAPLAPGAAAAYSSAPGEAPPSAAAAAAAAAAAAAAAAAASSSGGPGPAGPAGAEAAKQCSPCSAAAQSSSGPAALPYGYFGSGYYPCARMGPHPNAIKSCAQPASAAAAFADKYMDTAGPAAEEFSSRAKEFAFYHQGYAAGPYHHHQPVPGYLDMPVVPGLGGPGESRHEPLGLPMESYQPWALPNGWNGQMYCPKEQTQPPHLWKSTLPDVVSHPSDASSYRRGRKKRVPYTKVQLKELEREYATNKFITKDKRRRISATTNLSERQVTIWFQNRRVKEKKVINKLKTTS
# E3 ubiquitin-protein ligase XIAP (Homo sapiens), sequence (P98170 whole entry, looked up, the tested form may be a part): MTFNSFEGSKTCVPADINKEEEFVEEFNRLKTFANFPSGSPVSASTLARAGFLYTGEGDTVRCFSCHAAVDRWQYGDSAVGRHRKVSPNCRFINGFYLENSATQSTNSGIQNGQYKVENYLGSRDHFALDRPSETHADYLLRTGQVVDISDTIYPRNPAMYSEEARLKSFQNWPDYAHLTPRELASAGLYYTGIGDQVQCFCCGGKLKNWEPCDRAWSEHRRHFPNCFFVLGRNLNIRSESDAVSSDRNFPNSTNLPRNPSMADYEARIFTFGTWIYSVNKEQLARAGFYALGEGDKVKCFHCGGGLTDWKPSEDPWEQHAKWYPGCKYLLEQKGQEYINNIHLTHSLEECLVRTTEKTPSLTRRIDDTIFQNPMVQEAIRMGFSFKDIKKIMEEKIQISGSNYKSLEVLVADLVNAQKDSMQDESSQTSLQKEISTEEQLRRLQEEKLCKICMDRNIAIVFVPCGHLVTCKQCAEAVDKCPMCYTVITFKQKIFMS
# Dihydroorotate dehydrogenase (quinone), mitochondrial (Plasmodium falciparum (isolate 3D7)), sequence (Q08210 whole entry, looked up): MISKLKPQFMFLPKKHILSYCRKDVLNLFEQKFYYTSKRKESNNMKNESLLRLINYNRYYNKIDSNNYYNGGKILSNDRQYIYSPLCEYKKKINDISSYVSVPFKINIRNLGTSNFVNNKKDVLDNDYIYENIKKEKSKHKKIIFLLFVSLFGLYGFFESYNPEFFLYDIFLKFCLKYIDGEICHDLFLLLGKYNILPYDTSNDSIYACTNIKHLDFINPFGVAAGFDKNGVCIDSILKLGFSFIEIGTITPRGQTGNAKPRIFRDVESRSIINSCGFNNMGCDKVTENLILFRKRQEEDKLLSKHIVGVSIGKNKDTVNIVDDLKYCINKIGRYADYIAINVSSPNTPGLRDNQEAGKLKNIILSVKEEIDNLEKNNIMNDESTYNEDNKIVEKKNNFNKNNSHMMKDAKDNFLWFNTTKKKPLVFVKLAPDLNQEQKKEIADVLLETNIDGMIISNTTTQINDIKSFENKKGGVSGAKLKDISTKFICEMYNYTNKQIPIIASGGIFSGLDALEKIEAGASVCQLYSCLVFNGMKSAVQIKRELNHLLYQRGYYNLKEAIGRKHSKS
Compound,z-score [1],z-score [2],z-score [3],composite z-score [4],z-score [5],z-score [6],z-score [7],z-score [8],z-score [9],composite z-score [10],composite z-score [11],composite z-score (XIP peptide (Xip251-270)),z-score [12],z-score [13],z-score [14],z-score [15]
[N-]=[N+]=NCc1ccccc1C[C@]1(C(=O)N2CCOCC2)N=C(c2ccc(OCCCO)cc2)O[C@H]1c1ccccc1CN=[N+]=[N-],0.133,1.06 (inactive),-0.481 (inactive),1.21 (inactive),0.948 (inactive),2.39 (inactive),1.67 (inactive),0.93 (inactive),-1.11,0.411,0.158 (inactive),0.733,-2.28,0.116 (inactive),-0.597 (inactive),-0.736 (inactive)
COC(=O)C(CC#Cc1ccc2c(c1)[C@]1(C(=O)N2)[C@H](c2ccc(O)cc2)N2[C@H](c3ccccc3)[C@H](c3ccccc3)OC(=O)[C@H]2[C@@H]1C(=O)N1CCc2cc(OC)c(OC)cc2C1)C(=O)OC,0.445,0.954 (inactive),-0.938 (inactive),-11.2 (active),0.573 (inactive),1.58 (inactive),-0.158 (inactive),-0.627 (inactive),-4.12,-0.117,1.78 (inactive),0.779,-2.02,-2.32 (inactive),0.323 (inactive),0.0329 (inactive)
CN1C(=O)C2C=CC(C(O)c3ccc(-c4ccccc4)s3)N(Nc3ccccc3)C2C1=O (stereo not drawn),-0.208,-1.02 (inactive),-1.03 (inactive),0.71 (inactive),1.6 (inactive),0.0727 (inactive),0.243 (inactive),-0.0198 (inactive),-0.985,0.148,0.844 (inactive),0.753,1.23,-4.68 (inactive),-0.11 (inactive),-0.316 (inactive)
O=C1C2C=CC(C(O)c3cccc(O)c3)N(Nc3ccccc3F)C2C(=O)N1c1ccccc1 (stereo not drawn),0.244,-14.7 (active),-0.343 (inactive),-2.46 (inactive),1.22 (inactive),-7.32 (inactive),0.684 (inactive),0.573 (inactive),0.133,0.0345,1.62 (inactive),0.632,-1.33,-3.57 (inactive),-0.388 (inactive),-1.33 (inactive)
COCCCNC(=O)[C@@]1(Sc2ccc(C)cc2)CC(=O)N(C2CCCCC2)[C@@H]1c1ccc(CO)cc1I,0.5,-0.172 (inactive),-0.326 (inactive),0.335 (inactive),0.627 (inactive),-1.09 (inactive),0.16 (inactive),0.228 (inactive),-1.66,-0.328,-0.159 (inactive),0.736,-1.39,-5.66 (inactive),0.46 (inactive),0.268 (inactive)
COc1ccc(C#Cc2ccc3c(c2)[C@]2(C(=O)N3)[C@H](C(=O)Nc3nc4ccccc4s3)[C@H]3C(=O)O[C@H](c4ccccc4)[C@H](c4ccccc4)N3[C@@H]2c2ccc(OCCO)cc2)cc1,0.839,2.43 (inactive),-0.625 (inactive),-22.3 (active),2.93 (inactive),2.53 (inactive),0.544 (inactive),0.196 (inactive),-0.639,0.0849,-0.509 (inactive),0.782,-0.668,1.71 (inactive),0.218 (inactive),-0.0348 (inactive)
COc1ccc([Si](C)(C)[C@H]2[C@H](CC(=O)N3Cc4ccccc4C[C@H]3CO)O[C@@]3(C(=O)N(Cc4cccc(N5C(=O)c6cccc7cccc5c67)c4)c4ccccc43)[C@@H]2C)cc1,-0.539,-0.563 (inactive),-2.76 (inactive),-1.88 (inactive),1.49 (inactive),1.95 (inactive),0.643 (inactive),0.209 (inactive),-2,0.0153,0.14 (inactive),0.802,-2.45,-2.56 (inactive),-0.887 (inactive),-0.153 (inactive)
O=C1c2ccccc2[C@](Cc2ccccc2I)(C(=O)O)[C@H](c2ccc(CO)cc2)N1Cc1ccccc1,-0.52,-1.72 (inactive),-0.427 (inactive),-5.63 (inactive),-0.121 (inactive),-2.09 (inactive),0.656 (inactive),1.39 (inactive),-0.831,0.147,0.947 (inactive),0.754,0.387,-4.44 (inactive),-0.422 (inactive),-0.204 (inactive)
C=CCC(OC(C)=O)[C@@H]1[C@@H](N(Cc2cc3ccccc3o2)C(=O)Cc2ccc(OC)cc2)c2cc(OCCCO)ccc2N1C(=O)Cc1ccc2ccccc2c1 (stereo partly drawn),-1.22,-0.379 (inactive),0.499 (inactive),0.65 (inactive),-0.17 (inactive),0.101 (inactive),-0.529 (inactive),-0.94 (inactive),-0.216,0.308,-0.324 (inactive),-0.375,-2.15,-1.62 (inactive),0.405 (inactive),0.517 (inactive)
C=C(CCCC)C(=O)CC[C@H](OC(C)=O)c1ccccc1OCCO,-1.32,-2.49 (inactive),-2.2 (inactive),-0.573 (inactive),-1.24 (inactive),0.0549 (inactive),-1.17 (inactive),-1.1 (inactive),-2.13,-0.0696,0.551 (inactive),0.439,-2.52,-5.49 (inactive),-0.384 (inactive),0.126 (inactive)
C=C(COC)C(=O)CC[C@@H](OC(=O)c1cccnc1)c1cccc(OCCO)c1,0.312,0.798 (inactive),-0.857 (inactive),-0.289 (inactive),0.543 (inactive),0.544 (inactive),1.16 (inactive),0.927 (inactive),-2.55,-0.162,-0.209 (inactive),0.617,-2.53,-4.51 (inactive),-0.494 (inactive),2.22 (inactive)
COC(=O)[C@@]1(Cc2ccc(F)cc2)[C@H]2c3cc(C(=O)N4CCCC4)n(CCO)c3C[C@H]2CN1C(=O)c1ccccc1,-0.31,0.894 (inactive),-1.38 (inactive),-0.757 (inactive),-0.278 (inactive),0.302 (inactive),0.0412 (inactive),-0.654 (inactive),-0.908,-0.16,-0.33 (inactive),0.676,-1.26,-5.44 (inactive),-0.961 (inactive),-0.836 (inactive)
COc1ccc([Si](C)(C)[C@@H]2[C@@H](CC(=O)N(CCO)Cc3ccccc3)O[C@]3(C(=O)N(Cc4ccc(N5CCC5=O)cc4)c4ccccc43)[C@H]2C)cc1,0.278,0.144 (inactive),-0.604 (inactive),-1.44 (inactive),1.2 (inactive),0.67 (inactive),0.505 (inactive),0.358 (inactive),-1.66,-0.0151,3.33 (inactive),0.443,-0.767,-1.08 (inactive),0.366 (inactive),0.971 (inactive)
CCC[C@@H]1C=C(C(=O)OCC)[C@H](c2ccccc2)N1S(=O)(=O)c1ccc(C)cc1,-0.197,1.53 (inactive),-0.37 (inactive),-0.0973 (inactive),0.0362 (inactive),1.84 (inactive),-0.213 (inactive),0.0062 (inactive),-1.89,-0.0696,0.406 (inactive),0.681,-2.11,-0.624 (inactive),0.144 (inactive),0.0243 (inactive)
Cc1c(-c2ccc(-c3ccc(Cl)c(Cl)c3)o2)nc(-c2ccccc2)c2c1CO[Si]2(C(C)C)C(C)C,0.368,-0.922 (inactive),-2 (inactive),-0.063 (inactive),0.82 (inactive),-0.569 (inactive),0.575 (inactive),0.462 (inactive),-0.639,0.504,0.401 (inactive),0.761,0.962,-1.48 (inactive),0.0151 (inactive),-0.0709 (inactive)
NCCCC[C@@H]1NC(=O)[C@H]2C[C@@H](C(=O)NCc3ccc(F)cc3)[C@@H](c3ccc(O)cc3)N2C1=O,0.175,1.15 (inactive),0.247 (inactive),-0.17 (inactive),0.174 (inactive),1.02 (inactive),0.207 (inactive),-0.277 (inactive),0.191,0.226,2.07 (inactive),0.563,0.338,-4.42 (inactive),-0.52 (inactive),-0.367 (inactive)
CN(C)CCCNC(=O)[C@@H]1c2ccccc2C(=O)N(C2Cc3ccccc3C2)[C@H]1c1ccc(CO)cc1,-0.785,-0.944 (inactive),0.0257 (inactive),-0.487 (inactive),0.444 (inactive),-0.632 (inactive),0.615 (inactive),0.597 (inactive),0.461,0.0345,-0.233 (inactive),0.677,-1.09,0.84 (inactive),-0.765 (inactive),-0.961 (inactive)
C[C@H]1NC(=O)C([C@@H](C)OCc2ccccc2)NC(=O)[C@@]23C(=O)N[C@@H](Cc4ccccc4)C2[C@H](C)[C@@]2(C)O[C@H]2C3/C=C/C/C=C\CNC1=O (stereo partly drawn),-0.588,0.481 (inactive),0.178 (inactive),0.369 (inactive),0.13 (inactive),0.787 (inactive),0.979 (inactive),0.545 (inactive),0.472,-0.381,-0.113 (inactive),-0.417,-2.93,-6.74 (inactive),0.314 (inactive),0.451 (inactive)
